The text below walks through data of the antibiotic and cytotoxicity screens of Wong et al. (2023).

The campaign covered roughly 39,000 compounds. About 1,500 (3.8%) were called active. For the sample, actives were picked, then their nearest neighbours and some compounds at random.

The assay relates to HSkMC (human skeletal muscle cells). Put plainly: cytotoxicity call (relative viability < 0.9). The conditions noted are these: 10 µM.
In the case of `CCc1ccc(NC(=S)Nc2ccccc2C(C)C)cc1`, the cytotoxicity call was “inactive”.

As for `C[C@H]1CN([C@@H](C)CO)C(=O)Cc2cc(NC(=O)Nc3ccc4c(c3)OCO4)ccc2O[C@H]1CN(C)Cc1ccc(C(F)(F)F)cc1`, the cytotoxicity call was “inactive”. To `CC(C)NC(=O)N(C)C[C@H]1Oc2cc(C#Cc3cccc(F)c3)ccc2S(=O)(=O)N([C@@H](C)CO)C[C@@H]1C` belongs “inactive”; to `CC(C)NC(=N)NC(=N)Nc1ccc(Cl)cc1.Cl`, “inactive”.

On to `COC(=O)c1c(C(=O)OC)c2n(c(=O)c1-c1ccccc1)[C@@H]1c3ccccc3O[C@@](COCc3ccc(OC)cc3)([C@@H]1CO[Si](C)(C)C(C)(C)C)N2C`, for which the cytotoxicity call is “inactive”.

Take `COc1cc(C=CC(=O)O)cc(OC)c1OC`: the cytotoxicity call is “inactive”. Consider `C[C@@H]1CN([C@@H](C)CO)C(=O)Cc2cc(NS(=O)(=O)c3ccccc3)ccc2O[C@@H]1CN(C)Cc1ccc(-c2ccccc2)cc1`, for which the cytotoxicity call is “active”. In the case of `C[C@@H]1CN([C@@H](C)CO)C(=O)c2cc(NS(=O)(=O)c3ccccc3)ccc2O[C@@H]1CN(C)Cc1ccc(Oc2ccccc2)cc1`, the cytotoxicity call was “inactive”.

Consider `Cc1ccc(Nc2ncc3c(n2)N(C)C(=O)N(c2cc(NC(=O)c4cccc(C(F)(F)F)c4)ccc2C)C3)cn1`, for which the cytotoxicity call was “active”. With `C[C@@H]1CCCCO[C@H](CN(C)Cc2ccc(Cl)c(Cl)c2)[C@@H](C)CN([C@@H](C)CO)C(=O)c2cc(NC(=O)c3ccccc3)ccc2O1`, the cytotoxicity call was “inactive”.

With `C[C@H](CO)N1C[C@H](C)[C@H](CN(C)S(=O)(=O)c2ccc(Cl)cc2)Oc2c(NC(=O)c3ccc(-c4nccs4)cc3)cccc2C1=O`, the cytotoxicity call is “inactive”. The value for `O=C(O)C1C(=CCO)OC2CC(=O)N21.[LiH]` (configuration not stated) was “inactive”. The value for `C[C@H](CO)N1C[C@H](C)[C@@H](CN(C)C(=O)Nc2ccccc2)OCCCC[C@H](C)Oc2ccc(NC(=O)Cc3ccccc3)cc2C1=O` was “inactive”; that for `C=C(/C=C/CNS(=O)(=O)c1ccc(C)cc1)[C@H](O)[C@H]1CCCN1S(=O)(=O)c1ccccc1[N+](=O)[O-]` was “inactive”; that for `C[C@@H]1CCCCO[C@@H](CN(C)S(=O)(=O)c2cccs2)[C@@H](C)CN([C@@H](C)CO)C(=O)c2cc(NC(=O)Nc3ccccc3)ccc2O1` was “inactive”. Regarding `CC(C)NC(=O)Nc1ccc2c(c1)C(=O)N([C@H](C)CO)C[C@H](C)[C@H](CN(C)S(=O)(=O)c1cn(C)cn1)OCCCC[C@H](C)O2`, the cytotoxicity call is “inactive”. In the case of `C[C@@H]1CCCCO[C@H](CN(C)C(=O)CCC(F)(F)F)[C@H](C)CN([C@@H](C)CO)C(=O)c2cc(NS(=O)(=O)c3cccs3)ccc2O1`, the cytotoxicity call is “inactive”.

As for `Cc1ccc(S(=O)(=O)Nc2ccc3c(c2)CC(=O)N([C@H](C)CO)C[C@H](C)[C@@H](CN(C)Cc2ccc(C(F)(F)F)cc2)O3)cc1`, the cytotoxicity call was “inactive”. The value for `C[C@@H]1CN([C@@H](C)CO)C(=O)c2cc(NC(=O)Nc3ccc4c(c3)OCO4)ccc2O[C@H]1CN(C)C(=O)Nc1ccc(C(F)(F)F)cc1` was “inactive”; that for `C[C@@H]1CCCCO[C@H](CN(C)S(=O)(=O)c2cn(C)cn2)[C@@H](C)CN([C@@H](C)CO)C(=O)c2cc(NC(=O)Nc3cccc4ccccc34)ccc2O1` was “inactive”.

`Cc1ccc(-c2nn[nH]n2)n1C`: the cytotoxicity call is “inactive”. To `Cc1noc(C)c1S(=O)(=O)N(C)C[C@H]1Oc2ccc(NS(C)(=O)=O)cc2CC(=O)N([C@H](C)CO)C[C@@H]1C` belongs “inactive”. The value for `C[C@@H]1CN([C@@H](C)CO)C(=O)c2cc(NC(=O)Nc3ccc(F)cc3)ccc2O[C@@H]1CN(C)C(=O)Nc1ccc(C(F)(F)F)cc1` was “active”.

Take `C[C@@H]1CN([C@H](C)CO)C(=O)c2cc(NC(=O)Nc3ccc(C(F)(F)F)cc3)ccc2O[C@@H](C)CCCCO[C@@H]1CN(C)Cc1ccccc1`: the cytotoxicity call was “active”. As to `CCNC(=O)c1cc2c(c(-c3cccc(-c4cc5ccccc5o4)c3)n1)[C@@H](CCO)N(C(=O)NC(C)C)C2`, the cytotoxicity call is “inactive”. The value for `C[C@H]1CN([C@@H](C)CO)C(=O)c2cc(C#Cc3ccccc3F)cnc2O[C@H]1CN(C)C(=O)Cc1cccnc1` was “inactive”; that for `COc1cccc(C#Cc2ccc3c(c2)O[C@@H](CN(C)C(=O)c2ccccn2)[C@H](C)CN([C@@H](C)CO)S3(=O)=O)c1` was “inactive”; that for `C[C@H]1CN([C@@H](C)CO)C(=O)c2cc(NS(=O)(=O)c3ccc(F)cc3)ccc2O[C@@H]1CN(C)Cc1ccc(Oc2ccccc2)cc1` was “inactive”. The value for `CC(C)(O)C#Cc1ccc([C@H]2[C@H](CO)N3CCCCN(S(C)(=O)=O)C[C@@H]23)cc1` was “inactive”; that for `C[C@@H]1CN([C@H](C)CO)C(=O)c2cc(Br)cnc2O[C@H]1CN(C)Cc1ccc2c(c1)OCO2` was “inactive”. The value for `CC(C)NC(=O)N(C)C[C@H]1Oc2ccc(NC(=O)CCN3CCOCC3)cc2CC(=O)N([C@@H](C)CO)C[C@@H]1C` was “inactive”; that for `C[C@H]1CN([C@@H](C)CO)C(=O)c2cc(NS(=O)(=O)c3ccccc3)ccc2O[C@H]1CN(C)CC1CC1` was “inactive”.

Take `CC(/C=C/C(=O)NO)=C\c1ccccc1OCc1cn(-c2cccc(N(S(=O)(=O)c3ccc(C)cc3)S(=O)(=O)c3ccc(C)cc3)c2)nn1`: the cytotoxicity call is “active”. On to `CN1CCN(C(=O)C[C@@H]2C=C[C@H](NS(=O)(=O)c3cccc(F)c3)[C@H](CO)O2)CC1`, for which the cytotoxicity call is “inactive”.

As to `Cn1cnc(S(=O)(=O)N2C[C@@H](O)COC[C@@H]3O[C@H](CC(=O)NCc4cccc(F)c4)CC[C@H]32)c1`, the cytotoxicity call was “inactive”.

Take `C[C@@H]1CCCCO[C@H](CN(C)C(=O)c2ccccc2)[C@H](C)CN([C@@H](C)CO)C(=O)c2cc(NC(=O)Nc3ccc(F)cc3)ccc2O1`: the cytotoxicity call was “inactive”. On to `C[C@H](CO)N1C[C@H](C)[C@@H](CN(C)S(=O)(=O)c2cn(C)cn2)Oc2cc(C3=CCCC3)ccc2S1(=O)=O`, for which the cytotoxicity call was “inactive”. Turning to `C[C@H]1CN([C@@H](C)CO)C(=O)c2cc(C#CC3(O)CCCC3)cnc2O[C@@H]1CN(C)C(=O)Cc1ccncc1`, the cytotoxicity call was “inactive”. To `CN1CCN(Cc2ccc(NC(=O)Nc3ccc(Oc4cc(NC(=O)C5CC5)ncn4)cc3)cc2C(F)(F)F)CC1` belongs “active”; to `COc1ccc(S(=O)(=O)N(C)C[C@@H]2Oc3ccc(NC(=O)CCCN(C)C)cc3CC(=O)N([C@@H](C)CO)C[C@@H]2C)cc1`, “inactive”. To `C[C@H]1CN([C@@H](C)CO)C(=O)c2cc(NC(=O)Cc3cn(C)c4ccccc34)ccc2O[C@@H]1CN(C)Cc1ccc(C(=O)Nc2ccccc2N)cc1` belongs “active”; to `C[C@@H]1CN([C@@H](C)CO)C(=O)Cc2cc(NC(=O)Cc3ccccc3)ccc2O[C@@H]1CN(C)Cc1ccc(C(F)(F)F)cc1`, “active”.

Take `Cc1ccccc1S(=O)(=O)N(C)C[C@@H]1Oc2ccc(NC(=O)Nc3cccc(C(F)(F)F)c3)cc2CC(=O)N([C@@H](C)CO)C[C@@H]1C`: the cytotoxicity call was “active”.

Turning to `COc1ccc(S(=O)(=O)Nc2ccc3c(c2)C(=O)N([C@@H](C)CO)C[C@H](C)[C@@H](CN(C)Cc2ccc(Cl)c(Cl)c2)O3)cc1`, the cytotoxicity call was “active”. To `Cc1noc(C)c1NC(=O)Nc1ccc2c(c1)C(=O)N([C@@H](C)CO)C[C@H](C)[C@@H](CN(C)C(=O)c1ccccc1)OCCCC[C@@H](C)O2` belongs “inactive”. Take `C=CCC[C@@H](Cc1ccc(F)cc1)C(=O)OC[C@@H](Cc1c[nH]c2ccccc12)NC(=O)[C@H](CC=C)CC(=O)N(CCO)Cc1ccccc1`: the cytotoxicity call is “active”.

In the case of `C[C@@H]1CN([C@@H](C)CO)C(=O)Cc2cc(NS(C)(=O)=O)ccc2O[C@@H]1CN(C)C(=O)Nc1ccc2c(c1)OCO2`, the cytotoxicity call is “inactive”.

In the case of `C[C@@H]1CCCCO[C@@H](CN(C)C(=O)NC2CCCCC2)[C@H](C)CN([C@@H](C)CO)C(=O)c2cc(NS(=O)(=O)c3ccc(F)cc3)ccc2O1`, the cytotoxicity call was “inactive”.

Turning to `COc1cc(CN2CCC(C(=O)N[C@@H](c3ccc(F)cc3)c3ccc4ccccc4n3)CC2)cc(OC)c1`, the cytotoxicity call was “inactive”. To `C[C@H](CO)N1C[C@H](C)[C@@H](CN(C)S(=O)(=O)c2cccs2)Oc2ccc(NS(C)(=O)=O)cc2C1=O` belongs “inactive”; to `COc1cc2nc(N3CCN(C(=O)c4ccco4)CC3)nc(N)c2cc1OC.Cl`, “inactive”. The value for `Nc1[nH]ncc1-c1cc(Cl)ccc1Oc1cc(F)c(S(=O)(=O)Nc2cscn2)cc1Cl` was “inactive”; that for `C[C@@H]1CCCCO[C@@H](CN(C)Cc2ccc(C(F)(F)F)cc2)[C@@H](C)CN([C@H](C)CO)C(=O)c2cc(NS(C)(=O)=O)ccc2O1` was “inactive”; that for `Clc1ccc(-c2cccs2)nn1` was “inactive”.

Turning to `CCc1nc2ccc(C(=O)NC3CCN(Cc4ccccc4)CC3)cn2c1N(C)Cc1cc2ccccc2s1`, the cytotoxicity call is “active”. In the case of `CO[C@@H]1CN(C)C(=O)c2cc(NS(C)(=O)=O)ccc2OC[C@@H](C)N(C(=O)CN(C)C)C[C@@H]1C`, the cytotoxicity call was “inactive”.

Regarding `C[C@@H]1CCCCO[C@@H](CN(C)Cc2ccccc2)[C@H](C)CN([C@H](C)CO)C(=O)c2cc(NC(=O)Nc3cccc4ccccc34)ccc2O1`, the cytotoxicity call is “inactive”. As to `COc1ccc([C@H]([C@H](Cc2ccccc2)OC(C)=O)N(CC#C[C@@H](O)c2ccccc2)[C@@H](Cc2ccccc2)C(OC)OC)cc1`, the cytotoxicity call was “inactive”.

As to `CC(=O)OC1CC2C(C)(C)C=CCC2(C)C2CCC3(C)C(c4ccoc4)OC(=O)C4OC43C12C` (configuration not stated), the cytotoxicity call is “inactive”. The value for `C[C@H]1CCN=C(N)S1` was “inactive”. As to `CC(C)(N)c1cn(C2CCN(C(=O)C3CCC(C(C)(C)C)CC3)CC2)nn1` (configuration not stated), the cytotoxicity call was “inactive”. The value for `C[C@@H]1CN([C@H](C)CO)C(=O)c2cccc(NC(=O)Nc3cccc4ccccc34)c2O[C@@H]1CN(C)C(=O)Nc1ccc(C(F)(F)F)cc1` was “active”.
